Reference: PubChem BioAssay (EPA / NIEHS)
Active and inactive are the calls of the source. The calls were made as follows: active = hit-call score of the fitted dose curve at least 0.9, where 1 is the maximum; inactive = score below 0.9.

What was measured:
Conditions in all cases: mRNA level, 48 h; actives raise or lower the signal
[1] = read-out: Intercellular Adhesion Molecule 1 (ICAM1), ICAM1 (gene 3383); experiment: LTEA_HepaRG_ICAM1: Life Technologies and Expression Analysis (LTEA) Assay for Intercellular Adhesion Molecule 1 (ICAM1) using HepaRG (AID 2283507)
Procedure, shortened: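 Differentiated human HepaRG cells in serum-free induction medium exposed 48 h in duplicate to 8 half-log concentrations (top 100 uM, 0.5% DMSO). ICAM1 mRNA quantified by TaqMan qRT-PCR, normalized to ACTB, GAPDH and POLR2A; bidirectional fitting versus DMSO.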

[2] = read-out: Insulin-like growth factor-binding protein 1 (IGFBP1), IGFBP1 (gene 3484); experiment: LTEA_HepaRG_IGFBP1: Life Technologies and Expression Analysis (LTEA) Assay for Insulin-like growth factor-binding protein 1 (IGFBP1) using HepaRG (AID 2283508)
Procedure, shortened: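 HepaRG cells, plated 48 h then switched to serum-free induction medium, exposed in duplicate for 48 h to 8-point half-log series from 100 uM in 0.5% DMSO. mRNA measured by qRT-PCR, normalized to ACTB/GAPDH/POLR2A; bidirectional fit versus DMSO.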

[3] = read-out: Interleukin 6 (IL6), IL6 (gene 3569); experiment: LTEA_HepaRG_IL6: Life Technologies and Expression Analysis (LTEA) Assay for Interleukin 6 (IL6) using HepaRG (AID 2283509)
Procedure, shortened: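 Transcript levels, normalized to three housekeeping genes, were quantified by qRT-PCR after 48 h chemical treatment of HepaRG cells. Eight-point half-log series from 100 uM in 0.5% DMSO, duplicates. Fitted both directions against DMSO baseline.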

[4] = read-out: Interleukin 6 Receptor (IL6R), IL6R (gene 3570); experiment: LTEA_HepaRG_IL6R: Life Technologies and Expression Analysis (LTEA) Assay for Interleukin 6 Receptor (IL6R) using HepaRG (AID 2283510);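 as to AC50: TaqMan qRT-PCR signal normalized to ACTB GAPDH and POLR2A housekeeping genes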
Procedure, shortened: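 HepaRG, 48 h exposure, 8-pt half-log series, top 100 uM, 0.5% DMSO vehicle, duplicates. Read-out: TaqMan qRT-PCR of IL6R transcript, housekeeping-gene normalized. Gain or loss fitted relative to DMSO baseline.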

[5] = read-out: Potassium channel subfamily K member 1 (KCNK1), KCNK1 (gene 3775); experiment: LTEA_HepaRG_KCNK1: Life Technologies and Expression Analysis (LTEA) Assay for Potassium channel subfamily K member 1 (KCNK1) using HepaRG (AID 2283511)
Procedure, shortened: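 KCNK1 transcript measured by TaqMan qRT-PCR against three housekeeping genes, after HepaRG cells were treated 48 h with eight half-log concentrations (top 100 uM, 0.5% DMSO). Curves fitted bidirectionally relative to vehicle.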

[6] = read-out: Keratin 19 (KRT19), KRT19 (gene 3880); experiment: LTEA_HepaRG_KRT19: Life Technologies and Expression Analysis (LTEA) Assay for Keratin 19 (KRT19) using HepaRG (AID 2283512)
Procedure, shortened: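 Differentiated HepaRG cells in serum-free induction medium, exposed 48 h in duplicate to 8 half-log concentrations up to 100 uM in 0.5% DMSO. KRT19 mRNA by qRT-PCR, normalized to ACTB, GAPDH, POLR2A; bidirectional fit vs DMSO.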

[7] = read-out: JUN Transcription Factor, JUN (gene 3725); experiment: LTEA_HepaRG_JUN: Life Technologies and Expression Analysis (LTEA) Assay for JUN Transcription Factor using HepaRG (AID 2283513)
Procedure, shortened: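 HepaRG, 48 h exposure, 8-pt half-log series top 100 uM, 0.5% DMSO, duplicate. JUN mRNA by qRT-PCR (Fluidigm), housekeeping-normalized (ACTB/GAPDH/POLR2A); bidirectional curve fit vs DMSO baseline.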

[8] = read-out: Lipase C (LIPC), LIPC (gene 3990); experiment: LTEA_HepaRG_LIPC: Life Technologies and Expression Analysis (LTEA) Assay for Lipase C (LIPC) using HepaRG (AID 2283514)
Procedure, shortened: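 LIPC expression was quantified by qRT-PCR against three housekeeping genes (ACTB, GAPDH, POLR2A). Differentiated human HepaRG cells received eight half-log doses (top 100 uM, 0.5% DMSO) in duplicate for 48 h; fitting bidirectional relative to DMSO.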

[9] = read-out: Lipoprotein lipase (LPL), LPL (gene 4023); experiment: LTEA_HepaRG_LPL: Life Technologies and Expression Analysis (LTEA) Assay for Lipoprotein lipase (LPL) using HepaRG (AID 2283515)
Procedure, shortened: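 LPL transcript levels quantified by TaqMan qRT-PCR against three housekeeping genes after 48 h chemical treatment of HepaRG cells. Eight-point half-log series from 100 uM in 0.5% DMSO, tested in duplicate; bidirectional fitting versus vehicle.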

[10] = read-out: matrix metalloproteinase-10 (MMP10), MMP10 (gene 4319); experiment: LTEA_HepaRG_MMP10: Life Technologies and Expression Analysis (LTEA) Assay for matrix metalloproteinase-10 (MMP10) using HepaRG (AID 2283517)
Procedure, shortened: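 Expression measured by TaqMan qRT-PCR with ACTB/GAPDH/POLR2A normalisation after 48 h chemical exposure of HepaRG cells. Eight half-log concentrations, top 100 uM, 0.5% DMSO vehicle, duplicates; gain or loss fitted against vehicle.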

[11] = read-out: MYC, MYC (gene 4609); experiment: LTEA_HepaRG_MYC: Life Technologies and Expression Analysis (LTEA) Assay for MYC using HepaRG (AID 2283518)
Procedure, shortened: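 Differentiated HepaRG cells exposed 48 h in serum-free induction medium to 8 concentrations (top 100 uM, half-log steps; 0.5% DMSO), duplicate. MYC mRNA measured by Fluidigm qRT-PCR, normalized to ACTB, GAPDH, POLR2A; bidirectional fit versus DMSO.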

[12] = read-out: Paternally Expressed 10 (PEG10), PEG10 (gene 23089); experiment: LTEA_HepaRG_PEG10: Life Technologies and Expression Analysis (LTEA) Assay for Paternally Expressed 10 (PEG10) using HepaRG (AID 2283520);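 as to AC50: PEG10 transcript by qRT-PCR normalised to ACTB GAPDH and POLR2A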
Procedure, shortened: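 qRT-PCR read-out: PEG10 mRNA normalised to three housekeeping genes, fitted bidirectionally against 0.5% DMSO vehicle. HepaRG cells received test chemicals for 48 h in serum-free induction medium, 8 points, top 100 uM, half-log steps.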

[13] = read-out: Protein phosphatase 2A (PPP2R4), PTPA (gene 5524); experiment: LTEA_HepaRG_PPP2R4: Life Technologies and Expression Analysis (LTEA) Assay for Protein phosphatase 2A (PPP2R4) using HepaRG (AID 2283522)
Procedure, shortened: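 HepaRG, 48 h exposure, 8-pt half-log series from 100 uM, 0.5% DMSO vehicle, duplicates. Readout: PPP2R4 mRNA, Fluidigm qRT-PCR, housekeeping-normalized. Bidirectional curve fit vs DMSO baseline.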

[14] = read-out: Phosphatase and tensin (PTEN), PTEN (gene 5728); experiment: LTEA_HepaRG_PTEN: Life Technologies and Expression Analysis (LTEA) Assay for Phosphatase and tensin (PTEN) using HepaRG (AID 2283523)
Procedure, shortened: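 Read-out: TaqMan qRT-PCR of PTEN transcript, normalized to three housekeeping genes, fitted in both directions against 0.5% DMSO. Differentiated human HepaRG cultures received chemicals for 48 h, eight-point half-log series topping at 100 uM.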

[15] = read-out: solute carrier (SLC22A1), SLC22A1 (gene 6580); experiment: LTEA_HepaRG_SLC22A1: Life Technologies and Expression Analysis (LTEA) Assay for solute carrier (SLC22A1) using HepaRG (AID 2283524)
Procedure, shortened: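 Transcript level of SLC22A1 quantified by qRT-PCR (normalized to three housekeeping genes) after 48 h chemical exposure of HepaRG cells, eight concentrations up to 100 µM, half-log steps, 0.5% DMSO vehicle. Gain or loss relative to DMSO fitted bidirectionally.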

[16] = read-out: Pyruvate Dehydrogenase Kinase 4 (PDK4), PDK4 (gene 5166); experiment: LTEA_HepaRG_PDK4: Life Technologies and Expression Analysis (LTEA) Assay for Pyruvate Dehydrogenase Kinase 4 (PDK4) using HepaRG (AID 2283525)
Procedure, shortened: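 Readout is qRT-PCR of PDK4 transcript, normalized to three housekeeping genes, with bidirectional fitting against 0.5% DMSO vehicle. Differentiated HepaRG cells were treated 48 h in serum-free induction medium, duplicate wells, eight-point half-log series topping at 100 uM.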

[17] = read-out: MicroRNA 122 (MIR122), gene 406906; experiment: LTEA_HepaRG_MIR122: Life Technologies and Expression Analysis (LTEA) Assay for MicroRNA 122 (MIR122) using HepaRG (AID 2283516); also: the transcript read is the microRNA miR-122
Procedure, shortened: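 qRT-PCR read-out (TaqMan, Fluidigm array), normalized to three housekeeping genes; HepaRG cells dosed 48 h at 8 concentrations up to 100 uM in 0.5% DMSO, duplicate; gain or loss fitted against DMSO baseline.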

[18] = read-out: Nuclear factor NF-kappa-B p105 subunit (Homo sapiens) (UniProt P19838); experiment: LTEA_HepaRG_NFKB1: Life Technologies and Expression Analysis (LTEA) Assay for Nuclear Factor Kappa B Subunit 1 (NFKB1) using HepaRG (AID 2283521)
Procedure, shortened: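 Human HepaRG cells receive eight half-log concentrations, highest 100 uM, for 48 h. NFKB1 expression is then quantified by qRT-PCR and analysed for up- or down-regulation relative to 0.5% DMSO vehicle.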

[19] = read-out: NAD(P)H dehydrogenase [quinone] 1 (NQO1), NQO1 (gene 1728); experiment: LTEA_HepaRG_NQO1: Life Technologies and Expression Analysis (LTEA) Assay for NAD(P)H dehydrogenase [quinone] 1 (NQO1) using HepaRG (AID 2283526)
Procedure, shortened: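 qRT-PCR read-out (Fluidigm TaqMan), normalized to three housekeeping genes, after 48 h chemical exposure of HepaRG cells. Concentrations: eight points, top 100 uM, half-log steps, 0.5% DMSO vehicle. Gain or loss of signal fitted relative to DMSO.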

Measured: AC50

Sequence of Nuclear factor NF-kappa-B p105 subunit (Homo sapiens) (P19838 whole entry, looked up): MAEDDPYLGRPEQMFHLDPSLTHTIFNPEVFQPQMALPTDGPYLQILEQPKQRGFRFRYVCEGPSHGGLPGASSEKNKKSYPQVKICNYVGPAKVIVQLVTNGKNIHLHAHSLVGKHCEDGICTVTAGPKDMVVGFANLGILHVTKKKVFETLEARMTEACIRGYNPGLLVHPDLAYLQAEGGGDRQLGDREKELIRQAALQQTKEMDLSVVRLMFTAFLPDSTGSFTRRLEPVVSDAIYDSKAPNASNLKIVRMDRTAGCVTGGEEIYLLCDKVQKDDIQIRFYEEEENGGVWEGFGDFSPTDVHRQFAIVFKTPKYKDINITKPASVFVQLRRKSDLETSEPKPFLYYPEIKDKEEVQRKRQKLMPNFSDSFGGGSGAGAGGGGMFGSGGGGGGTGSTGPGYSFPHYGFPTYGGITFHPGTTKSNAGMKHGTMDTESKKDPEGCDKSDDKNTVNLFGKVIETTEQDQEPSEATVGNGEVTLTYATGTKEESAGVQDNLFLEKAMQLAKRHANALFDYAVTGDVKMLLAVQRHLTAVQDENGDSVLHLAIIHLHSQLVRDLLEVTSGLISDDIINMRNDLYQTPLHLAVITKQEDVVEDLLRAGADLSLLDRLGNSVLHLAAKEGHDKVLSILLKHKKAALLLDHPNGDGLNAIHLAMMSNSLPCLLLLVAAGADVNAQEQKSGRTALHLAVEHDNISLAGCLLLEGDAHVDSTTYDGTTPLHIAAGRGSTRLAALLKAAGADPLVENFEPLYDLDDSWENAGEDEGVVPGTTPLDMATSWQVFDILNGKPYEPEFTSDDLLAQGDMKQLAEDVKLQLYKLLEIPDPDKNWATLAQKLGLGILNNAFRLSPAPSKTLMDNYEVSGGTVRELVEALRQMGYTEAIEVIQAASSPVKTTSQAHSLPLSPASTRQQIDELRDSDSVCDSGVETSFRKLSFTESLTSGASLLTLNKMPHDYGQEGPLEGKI

COP(=O)(OC)OC(Br)C(Cl)(Cl)Br (centres undefined)
inactive: [1] | [2] | [4] | [5] | [6] | [7] | [8] | [9] | [10] | [11] | [12] | [13] | [14] | [15] | [16]
active: [3] 50 µM

Nc1nc(N)nc(NC2CC2)n1
inactive: [1] | [2] | [3] | [4] | [5] | [6] | [7] | [8] | [9] | [17] | [10] | [11] | [12] | [18] | [13] | [14] | [15] | [16] | [19]

CCCOCC(=Nc1ccc(Cl)cc1C(F)(F)F)n1ccnc1
inactive: [5] | [18]
active: [1] 88.2 µM | [3] 85.7 µM | [4] 66.4 µM | [6] 12 µM | [7] 73.1 µM | [8] 15.8 µM | [9] 12.8 µM | [17] 17.1 µM | [10] 78.7 µM | [11] 50 µM | [12] 28.3 µM | [13] 80.7 µM | [14] 81.8 µM | [15] 21.4 µM | [16] 11.5 µM

Nc1c(Cl)cc([N+](=O)[O-])cc1Cl
active: [2] 23.7 µM | [4] 28.2 µM | [6] 6.97 µM | [8] 75.3 µM | [9] 15.5 µM | [17] 50 µM | [11] 12.3 µM | [12] 36.7 µM | [18] 12.2 µM | [13] 50 µM | [14] 4.24 µM | [15] 60.8 µM | [16] 50 µM
inactive: [1] | [3] | [5] | [7] | [10] | [19]

CC(COc1ccc(Oc2ccccc2)cc1)Oc1ccccn1 (centres undefined)
active: [15] 12.1 µM | [16] 25.4 µM
inactive: [1] | [2] | [3] | [4] | [5] | [6] | [7] | [8] | [9] | [17] | [10] | [11] | [12] | [18] | [13] | [14] | [19]

CON=C(C(=O)OC)c1ccccc1CON=C(C)c1cccc(C(F)(F)F)c1
inactive: [1] | [2] | [3] | [4] | [5] | [6] | [7] | [8] | [9] | [17] | [10] | [11] | [12] | [18] | [13] | [14] | [16] | [19]
active: [15] 50 µM
